CYP2C19 inhib = blockers of cytochrome P450 2C19 activity – biochemical, luminescence, ADME assay, primary screen | 21% of 96,000 active | inhibition, % at 5 µM | P33261 | CYP2C19 Supersomes, luciferin-H EGE luminescence, 30 min;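 active = CYP2C19 inhibition above a set limit at 5 µM in the primary screen, cut at about 50% in these data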;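 also: plate controls were negative control wells for no effect and 2.5 mM tranylcypromine positive control for full effect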
Target sequence (P33261 whole entry, looked up): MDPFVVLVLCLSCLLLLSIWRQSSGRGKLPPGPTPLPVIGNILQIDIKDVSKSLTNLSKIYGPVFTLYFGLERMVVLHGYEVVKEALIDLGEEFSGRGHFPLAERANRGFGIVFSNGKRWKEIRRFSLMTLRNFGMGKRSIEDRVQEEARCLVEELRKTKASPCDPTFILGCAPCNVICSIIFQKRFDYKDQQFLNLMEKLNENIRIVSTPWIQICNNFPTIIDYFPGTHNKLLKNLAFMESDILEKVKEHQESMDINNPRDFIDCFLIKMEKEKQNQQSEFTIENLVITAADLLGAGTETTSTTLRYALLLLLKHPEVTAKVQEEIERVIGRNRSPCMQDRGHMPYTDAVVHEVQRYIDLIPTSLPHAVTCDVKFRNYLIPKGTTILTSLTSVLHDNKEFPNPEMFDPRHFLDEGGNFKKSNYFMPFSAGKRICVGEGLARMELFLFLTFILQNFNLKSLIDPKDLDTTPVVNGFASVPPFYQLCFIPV
CYP2C19 act = human CYP2C19 activators, primary screen, biochemical, luminescence; Cytochrome P450 2C19 (Homo sapiens), P33261; recombinant CYP2C19, luciferin-H EGE luminescence; active compounds read high; 0 = fully inhibited enzyme, 1 = untreated enzyme; activation factor at 5 µM; 96,000 tested, under 10 active;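 active = activation factor of at least 2 at 5 µM in the primary screen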;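 also: 0 = wells with 2.5 mM tranylcypromine and 1 = vehicle-only wells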
CYP2C9 inhib = blockers of cytochrome P450 2C9 activity – biochemical, luminescence, ADME assay, primary screen; 20% of 96,000 active; CYP2C9 Supersomes, luciferin-H conversion; P11712; inhibition, % at 5 µM;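 active = blocking of liver enzyme CYP2C9 beyond about 50% at 5 µM, limit read from the data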
Cav32 inh = Cav3.2 calcium influx blockers – cell-based, Fluo-4 calcium fluorescence, FDSS, MLSMR library, primary screen | Voltage-dependent T-type calcium channel subunit alpha-1H (Homo sapiens), O95180 | Cav3.2-expressing cells; active compounds read low | B-score at 10 µM | 4% of 100,000 active | AID 449739, 2010;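 active = single-dose well whose peak fluorescence ratio is a statistical outlier from its plate by either plate-standardised score or position-corrected B-score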
CYP2C9 activ = human CYP2C9 activators, primary screen, biochemical, luminescence. AID 1024, 2008. recombinant CYP2C9, luciferin-H conversion; active compounds read high; factor 1 = untreated enzyme, 0 = blocked. activation factor at 5 µM. 1.4% of 96,000 active;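 active = activation factor of 2 or more for CYP2C9 at a 5 µM dose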;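 also: 0 = sulfaphenazole-blocked wells and 1 = vehicle-only wells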
Starred values were filed as active, the others as inactive; / = no result given. Hits are enriched below; roughly 27% of the tested compounds scored in any of these assays.

SMILES	CYP2C19 inhib	CYP2C19 act	CYP2C9 inhib	Cav32 inh	CYP2C9 activ
CCOc1ccc(OCC)c(S(=O)(=O)NCc2ccc3c(c2)OCO3)c1	100.1*	0	91.9*	-1.52	0.1
CC1CCN(c2cc(N)c(Cl)cc2[N+](=O)[O-])CC1	25.6	0.7	33.6	-3.15	0.7
Cn1cnnc1SCc1ccc(F)c2ccccc12	55.6*	0.4	-13.1	0.373	1.1
CCOC(=O)c1nnn(CC(=O)Nc2cc(Cl)ccc2C)c1C(=O)OCC	28.2	0.7	48.4	-0.574	0.5
CC(C)(C)c1ccc(Cn2nnc3c(=O)[nH]c(C4CCN(C(=O)Cc5cccs5)CC4)nc32)cc1	90.7*	0.1	98.6*	-2.02	0
CC1=CCC2C(=O)N(Cc3ccccc3)C(=O)C2C1 (stereo not drawn)	39.9	0.6	32.2	0.262	0.7
CC1=C[C@H]2OC(=O)[C@@H](C)[C@H]2C[C@@H]2[C@H]1C[C@@H](O)[C@@]2(C)O	/	/	/	0.21	/
COc1ccc(Cn2nnnc2C(c2ccc(N(C)C)cc2)N2CCC(C)CC2)cc1 (stereo not drawn)	57.5*	0.4	52.5*	-4.5	0.5
COC1(OC)N=C(NC(=O)Nc2ccccc2)C2(C#N)C(c3ccccc3)C12C#N (stereo not drawn)	-3.5	1	5.3	0.631	0.9
COc1ccc(CC(=O)N2CCN=C2SC)cc1	41.2	0.6	3.8	-0.0954	1
Cc1csc(NC(=O)C2COc3ccccc3O2)n1 (stereo not drawn)	83.4*	0.2	48.1	0.00436	0.5
CCOC(=O)c1[nH]c2ccc(F)cc2c1NC(=O)CN1CCN(C/C=C/c2ccccc2)CC1	52.3*	0.5	58.7*	/	0.4
O=C(CSC1CC(=O)N(CCc2ccccc2)C1=O)Nc1ccc(Br)cc1 (stereo not drawn)	36.6	0.6	25.0	-4.81*	0.8
COc1ccc(NC2CS(=O)(=O)CC2OC(=O)c2ccc(F)cc2)cc1 (stereo not drawn)	2.9	1	0.3	0.269	1
Cn1nc([N+](=O)[O-])nc1Oc1ccc2ccccc2c1	5.8	0.9	4.9	0.201	1
Cn1c(=O)c2c(nc(OCc3ccc4c(c3)OCO4)n2Cc2ccccc2Cl)n(C)c1=O	56.2*	0.4	10.2	0.0935	0.9
COc1ccc(Cn2nnnc2C(c2ccccn2)N2CCN(c3cc(Cl)ccc3C)CC2)cc1 (stereo not drawn)	97.9*	0	87.7*	-2.69	0.1
CCC1(C)Cc2ccccc2C(Nc2c(C)n(C)n(-c3ccccc3)c2=O)=N1 (stereo not drawn)	-7.8	1.1	7.3	-0.181	0.9
Cc1ccc(-c2nc3cnccn3c2Nc2ccc3c(c2)OCCO3)o1	87.4*	0.1	72.5*	-2.43	0.3
COc1c(OC)c(O)c2c(=O)cc(-c3c(O)cccc3O)oc2c1OC	/	/	/	-0.814	/
CC(C)(C)c1ccccc1NC(=O)c1ccco1	53.3*	0.5	32.0	-0.109	0.7
O=c1c2ccccc2nc(-c2ccc(Cl)c(Cl)c2)n1O	4.0	1	49.2	-4.26*	0.5
O=C(O)CC1C(=O)NCCN1Cc1ccc(F)c(F)c1 (stereo not drawn)	/	/	/	0.379	/
O=C(Nc1ccc(Cl)cc1)OCCn1nnnc1C(c1ccccc1)N1CCOCC1 (stereo not drawn)	34.7	0.7	64.6*	-0.438	0.4
CCN(CC(=O)NC(c1ccccc1)c1ccccc1)Cc1nc2ccccc2c(=O)[nH]1	64.7*	0.4	48.7	-3.9	0.5
SMILES	CYP2C19 inhib	CYP2C19 act	CYP2C9 inhib	Cav32 inh	CYP2C9 activ
COc1cccc(CN(CC2CCCO2)S(=O)(=O)c2ccc(S(=O)(=O)N(C)C)cc2)c1 (stereo not drawn)	25.8	0.7	45.8	0.143	0.5
CCOc1ccc(Br)cc1C1C(C(=O)OC)=C(N)Oc2cc(N(C)C)ccc21 (stereo not drawn)	93.6*	0.1	85.3*	-2.59	0.1
CCC/C(O)=C1\C(=O)CC(c2ccccc2)CC1=NCCc1c(C)[nH]c2ccc(C)cc12 (stereo not drawn)	/	/	/	-1.12	/
O=C(CC1Oc2ccccc2NC1=O)NCCc1ccccc1 (stereo not drawn)	42.3	0.6	-74.8	0.836	1.7
O=C(NCc1ccc2c(c1)OCO2)C1CCCN1C(=O)Nc1ccccc1 (stereo not drawn)	28.3	0.7	-31.9	-0.00573	1.3
CCCCCCSC1=C(C#N)C(c2ccc(O)cc2)CC(=O)N1 (stereo not drawn)	62.7*	0.4	74.0*	-3.09	0.3
Cn1ncc2nc[nH]c(=O)c21	50.3*	0.5	41.1	1.12	0.6
COC(=O)c1cc2c(cc1Cl)SC(=NCCCN1CCOCC1)NS2(=O)=O	29.0	0.7	-79.5	0.0324	1.8
CC(C)(C)OC(=O)NCCc1nnc(SCC(=O)c2ccc(Cl)cc2)o1	77.0*	0.2	69.9*	-1.66	0.3
Cc1cccc(-n2ncc(C#N)c2N)c1	-10.2	1.1	-19.2	0.107	1.2
CCc1nc(SCc2ccc(C(=O)OC)o2)c2c(=O)n(C)c(=O)n(C)c2n1	/	/	/	-0.115	/
COc1ccc(/C=C2\NC(=S)N(CC3CCCO3)C2=O)c(OC)c1C (stereo not drawn)	34.3	0.7	15.3	-0.0603	0.8
COC(C/C=C/[C@H](O)[C@@H](C)OCc1ccccc1)OC	/	/	/	1.16	/
O=[N+]([O-])c1ccc(Cl)c(C2Nc3cccc4cccc(c34)N2)c1	21.1	0.8	31.5	0.0263	0.7
O=C1C2C3C=CC([C@@H]2C(=O)N1Cc1cccnc1)C31CC1 (stereo partly drawn)	72.1*	0.3	6.3	0.816	0.9
O=C(COC(=O)CCc1ccc(S(=O)(=O)N2CCCCC2)cc1)Nc1ccc2c(c1)OCO2	42.6	0.6	76.4*	-5.49*	0.2
Cc1ccccc1CS(=O)(=O)CCC(=O)NCCN1CCN(c2cccc(Cl)c2)CC1	21.3	0.8	24.8	/	0.8
COc1ccc(Cn2nnnc2C(c2cccs2)N2CCOCC2)cc1 (stereo not drawn)	86.3*	0.1	55.9*	1.16	0.4
CN(C)S(=O)(=O)c1cccc(C(=O)OCC(=O)c2ccc3c(c2)NC(=O)CO3)c1	7.1	0.9	2.6	0.511	1
CCN(CC)C(=O)CN(c1ccc(Cl)cc1)S(=O)(=O)c1ccccc1	68.0*	0.3	6.7	-1.77	0.9
CCCCNC(=O)c1onc(CSc2cccc(OC)c2)c1C(=O)NCCCC	/	/	/	-1.55	/
CCCCSc1nnc(-c2c[nH]c3ccccc23)n1C	56.2*	0.4	-1.3	0.405	1
Cn1c(=O)n(CCCOc2ccc(Cl)cc2)c2ccccc21	76.5*	0.2	11.6	-1.07	0.9
COc1ccccc1N1CCN(C(=O)c2c(-c3ccccc3)noc2C)CC1	55.1*	0.4	28.0	-1.74	0.7
NC(=O)c1cccnc1Oc1cccc(Cl)c1	8.9	0.9	5.8	0.272	0.9
CCOc1ccc(NC(=O)CSc2nc3c(c(=O)n2C)SC(C)C3)cc1 (stereo not drawn)	10.6	0.9	47.4	0.0886	0.5
